{"source": "PubChem BioAssay AID720697", "about": "(Broad Institute, 2013)", "note": "Entries with a potency or affinity are not part of this list. Records with an inconclusive call do not appear. Unmarked numbers belong to inactive results. Active and inactive are the calls of the source.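 How the source made its calls: active means signal loss with fitted half-maximal concentration at or below twice the top valid tested dose in every test run; inconclusive means runs disagree, flat 30 to 70% signal loss, or poor fit; inactive means all runs flat, opposite direction, or potency beyond limit.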", "data": [{"assay": "general mammalian cell viability loss – inhibitor set, cherry-pick, set 2, cytotoxicity control for miR-122 modulator project, dose response (AID 720697);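 further: 0% = median of neutral control wells and -100% = MG132 positive control wells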", "settings": "HEK293T viability, CellTiter-Glo luminescence, 48 h; series mostly up to 26 µM", "values": [{"molecule": "CCN(CC)CCNc1nc(-c2ccccc2)nnc1C(F)(F)F", "outcome": "inactive"}, {"molecule": "CNC(=O)C[C@@H]1CC[C@@H]2[C@@H](COc3ccc(NC(=O)c4ccccc4F)cc3C(=O)N2C)O1", "outcome": "inactive"}, {"molecule": "C[C@@H]1CN([C@H](C)CO)S(=O)(=O)c2ccc(/C=C/c3ccccc3)cc2O[C@@H]1CN(C)C(=O)c1cccnc1", "outcome": "inactive"}, {"molecule": "C/C=C/c1ccc([C@H]2[C@@H](CO)N(C(=O)C3CC3)[C@H]2CN(C)C(=O)CC2CC2)cc1", "outcome": "inactive"}, {"molecule": "O=C(COC(=O)Cc1ccc(S(=O)(=O)N2CCOCC2)s1)Nc1ccc2c(c1)OCO2", "outcome": "inactive"}, {"molecule": "C/C=C/c1ccc2c(c1)O[C@H](CN(C)C(=O)c1cnccn1)[C@H](C)CN([C@H](C)CO)S2(=O)=O", "outcome": "inactive"}, {"molecule": "CN(c1ccccc1)S(=O)(=O)c1ccc(C(=O)Nc2cccc(S(=O)(=O)N3CCOCC3)c2)cc1", "outcome": "inactive"}, {"molecule": "CCN(CC)CCNC(=O)c1ccc(NC(=O)c2cn(-c3ccc(F)cc3)nc2-c2cccc(OC)c2)cc1", "activity change, negative = cytotoxicity": "-17.7% [at 6 µM]"}, {"molecule": "CO[C@H]1CN(C)C(=O)c2cc(NC(C)=O)ccc2OC[C@@H](C)N(C(=O)CC2CC2)C[C@H]1C", "outcome": "inactive"}, {"molecule": "CN1C(=O)c2cc(NC(=O)c3cccc(F)c3)ccc2OC[C@@H]2O[C@H](CC(=O)Nc3ccccc3)CC[C@H]21", "outcome": "inactive"}, {"molecule": "CCNC(=O)C[C@@H]1CC[C@H]2[C@@H](COc3ccc(NC(=O)Nc4ccc(F)cc4)cc3C(=O)N2C)O1", "outcome": "inactive"}, {"molecule": "COc1cccc(NC(=O)N2[C@H](CO)[C@@H](c3ccccc3)[C@H]2CNCC(C)C)c1", "outcome": "inactive"}, {"molecule": "CO[C@@H]1CN(C)C(=O)c2ccc(NC(=O)Nc3ccc(C(F)(F)F)cc3)cc2OC[C@H](C)NC[C@H]1C", "outcome": "inactive"}, {"molecule": "CNC[C@@H]1Oc2cc(C#CC3CCCCC3)ccc2S(=O)(=O)N([C@@H](C)CO)C[C@@H]1C", "outcome": "inactive"}, {"molecule": "CCCCN(CCCC)C(=O)CN(C)S(=O)(=O)c1ccc2c(c1)n(C)c(=O)c(=O)n2C", "outcome": "inactive"}, {"molecule": "N#CCc1c(C#N)c(N)nc(N2CCN(S(=O)(=O)c3ccccc3)CC2)c1C#N", "outcome": "inactive"}, {"molecule": "CN1C(=O)c2cc(NC(=O)c3cccc(F)c3)ccc2OC[C@@H]2O[C@@H](CC(=O)O)CC[C@H]21", "outcome": "inactive"}, {"molecule": "COc1cccc(-c2csc(N3CCN(CC(=O)Nc4ccc5c(c4)OCO5)CC3)n2)c1", "outcome": "inactive"}, {"molecule": "CCNC(=O)C[C@@H]1CC[C@H]2[C@H](COc3ccc(NC(=O)c4ccccc4)cc3C(=O)N2C)O1", "outcome": "inactive"}, {"molecule": "C/C=C/c1ccc([C@H]2[C@@H](CO)N(Cc3ccccn3)[C@H]2CNC(C)=O)cc1", "outcome": "inactive"}, {"molecule": "CCCNC(=O)N1C[C@@H]2[C@H](c3ccccc31)[C@@H](CO)N2C(=O)C1CCOCC1", "outcome": "inactive"}, {"molecule": "COC(=O)C[C@H]1CC[C@@H]2[C@@H](COc3ccc(NC(=O)c4cscn4)cc3C(=O)N2C)O1", "outcome": "inactive"}, {"molecule": "COCC(=O)N(C)C[C@H]1Oc2cc(-c3ccccc3F)ccc2S(=O)(=O)N([C@H](C)CO)C[C@H]1C", "outcome": "inactive"}, {"molecule": "C/C=C/c1ccc([C@H]2[C@@H](CO)N(Cc3ccccn3)[C@@H]2CNC(=O)CC)cc1", "outcome": "inactive"}, {"molecule": "Cc1cc(C(C)(C)C)cc(S(=O)(=O)NCCc2ccncc2)c1C", "outcome": "inactive"}, {"molecule": "CN1C(=O)c2cc(NS(=O)(=O)c3ccc(Cl)cc3)ccc2OC[C@H]2O[C@H](CC(=O)N3CCc4ccccc4C3)CC[C@@H]21", "outcome": "inactive"}, {"molecule": "Cc1ccnc(Nc2nc(-c3c(C)nc4sccn34)cs2)c1", "outcome": "inactive"}, {"molecule": "Cc1ccc(S(=O)(=O)Nc2ccc3c(c2)C(=O)N(C)[C@@H]2CC[C@@H](CC(=O)NCCc4ccncc4)O[C@@H]2CO3)cc1", "outcome": "inactive"}, {"molecule": "COc1cc(N)c(Cl)cc1NC(=O)c1ccccc1", "outcome": "inactive"}, {"molecule": "Cc1ccc(C(=O)n2nc(-c3ccccc3)nc2NCc2ccco2)cc1", "outcome": "inactive"}, {"molecule": "CCC(=O)NC[C@H]1[C@H](c2ccc(C3=CCCC3)cc2)[C@H](CO)N1C(C)=O", "outcome": "inactive"}, {"molecule": "O=C(c1cccc(F)c1)N1C[C@@H]2[C@H](c3ccccc31)[C@H](CO)N2C(=O)Cc1ccccc1", "outcome": "inactive"}, {"molecule": "C[C@@H]1CN([C@H](C)CO)S(=O)(=O)c2ccc(C3=CCCCC3)cc2O[C@@H]1CN(C)C(=O)Nc1ccc2c(c1)OCO2", "outcome": "inactive"}, {"molecule": "CN1[C@@H](CO)[C@@H]2c3ccccc3N(C(=O)Nc3cc(F)ccc3F)C[C@@H]21", "outcome": "inactive"}, {"molecule": "C[C@@H]1CCCCO[C@@H](CN(C)CC2CCCCC2)[C@H](C)CN([C@@H](C)CO)C(=O)c2cc(NC(=O)Nc3cccc4ccccc34)ccc2O1", "outcome": "inactive"}, {"molecule": "CN1C(=O)c2cc(NC(=O)c3cccc(F)c3)ccc2OC[C@H]2O[C@H](CC(=O)O)CC[C@H]21", "outcome": "inactive"}, {"molecule": "Cc1cc(C(=O)Nc2ccc3c(c2)C(=O)N(C)[C@@H]2CC[C@@H](CC(=O)N[C@H](C)c4ccccc4)O[C@H]2CO3)no1", "outcome": "inactive"}, {"molecule": "CCNC(=O)C[C@@H]1CC[C@@H]2[C@@H](COc3ccc(NC(=O)c4ccccc4)cc3C(=O)N2C)O1", "outcome": "inactive"}, {"molecule": "CCNC(=O)Nc1ccc2c(c1)C(=O)N(C)[C@H]1CC[C@@H](CC(=O)NCCOC)O[C@@H]1CO2", "outcome": "inactive"}]}]}
